# According to PubChem BioAssay AID1917 (Vanderbilt High Throughput Screening Facility, 2009):
# The whole screen tested about 3,000 compounds, of which about 1,600 (53%) were called active. About 10% were inconclusive and are not listed.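 Rule for the calls: active = Flux at 10 µM at least 3 SD below or above vehicle control mean in one or both replicates; inconclusive = no clear call, values can overlap the other calls; inactive = the rest.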 So high a share suggests a set chosen from earlier hits. These entries were drawn from the full list.
# Target: ATP-sensitive inward rectifier potassium channel 1 (Homo sapiens) (UniProt P48048)
# Assay: retested modulators of human Kir1.1 channel – cell-based, thallium flux, duplicate, resupplied hits, confirmation (AID 1917)
# Conditions: ROMK thallium flux, fluorescence ratio; at 10 µM; active compounds read low
# ATP-sensitive inward rectifier potassium channel 1 (Homo sapiens), sequence (P48048 whole entry, looked up): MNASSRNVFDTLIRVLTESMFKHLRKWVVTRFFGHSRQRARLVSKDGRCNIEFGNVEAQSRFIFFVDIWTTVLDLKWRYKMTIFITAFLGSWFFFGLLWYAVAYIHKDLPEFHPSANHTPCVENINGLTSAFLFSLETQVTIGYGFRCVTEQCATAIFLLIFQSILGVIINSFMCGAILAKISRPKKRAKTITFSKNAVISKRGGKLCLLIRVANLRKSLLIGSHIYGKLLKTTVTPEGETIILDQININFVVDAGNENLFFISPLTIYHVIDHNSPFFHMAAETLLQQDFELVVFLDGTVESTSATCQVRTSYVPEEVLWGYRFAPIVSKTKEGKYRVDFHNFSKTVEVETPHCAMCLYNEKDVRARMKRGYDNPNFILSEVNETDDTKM
row,Structure (SMILES),normalized thallium flux (F/F0 slope)
1,O=C1c2cccc3c([N+](=O)[O-])ccc(c23)C(=O)N1CC1CCCO1 (configuration not stated),0.0565 (active)
2,CCCC(c1nnnn1C(C)(C)C)N1CCN(Cc2ccccc2)CC1 (configuration not stated),0.0716 (inactive)
3,COc1ccc(Nc2cc(C)nc(-n3nc(C)cc3C)n2)cc1,0.0854 (inactive)
4,O=C(CCN1CCc2ccccc2C(O)(c2ccccc2)C1)c1ccc2c(c1)OCCO2 (configuration not stated),0.0602 (active)
5,CNc1nccc(-c2ccc(Cl)cc2)c1C#N,0.0744 (inactive)
6,COc1ccc(C2=CC(c3cccc(OC)c3)n3nnnc3N2)cc1 (configuration not stated),0.0704 (inactive)
7,COc1ccc(Cc2nc(-c3ccccn3)no2)cc1OC,0.0708 (inactive)
8,Cc1ccc(C)c(NC(=O)CSc2nc3c(oc4ccccc43)c(=O)n2-c2ccccc2)c1,0.077 (inactive)
9,CCCCCCCCCCOC(=O)C[N+](C)(C)CC1CCCCC1O (configuration not stated),0.0597 (active)
10,Cc1ccccc1CCN(CC(=O)NC1CCCCC1)C(=O)c1csnn1,0.0568 (active)
11,Cc1cccn2c(=O)c3cc(C(=O)N4COCC4(C)C)n(C)c3nc12,0.0444 (active)
12,COc1ccc(C(=O)OCC(=O)c2ccc(C)c(S(=O)(=O)N3CCOCC3)c2)cc1OC,0.0776 (inactive)
13,CC1=C(C(=O)OCc2ccccc2)C(c2ccco2)n2ncnc2N1 (configuration not stated),0.0737 (inactive)
14,CC(C)(c1ccccc1)c1ccc(OCCN)cc1,0.0605 (active)
15,C=CCn1cnc2scc(-c3ccccc3)c2c1=O,0.049 (active)
16,COC(=O)C[n+]1cccc2ccccc21,0.0529 (active)
17,Cc1cc2cc(CN(Cc3cccs3)Cc3nnnn3CC3CCCO3)c(=O)[nH]c2cc1C (configuration not stated),0.0575 (active)
18,O=C(Cc1ccccc1Cl)N1CCN(c2ccccn2)CC1,0.0716 (inactive)
19,Cc1ccc2c(=O)oc(N(C)C)nc2c1,0.0826 (inactive)
20,CCCOc1ccc(C(=O)C(CCC(CNCC)C(=O)c2ccc(OCCC)cc2)CNCC)cc1 (configuration not stated),0.0393 (active)
21,CCSc1sc(CC)cc1C=O,0.106 (active)
22,O=C(Nc1cccc(C(F)(F)F)c1)c1ccc(N2CCNCC2)c([N+](=O)[O-])c1,0.0632 (active)
23,COc1ccccc1-n1c(=S)[nH]c2c(sc(=S)n2-c2ccc(C)cc2C)c1=O,0.0774 (inactive)

row,Structure (SMILES),normalized thallium flux (F/F0 slope)
1,COc1ccccc1N1CCN(CCCCOc2ccc(F)cc2)CC1,0.0581 (active)
2,CC(NCc1ccccc1OC1CCCC1)c1ccccc1 (configuration not stated),0.0563 (active)
3,O=C(/C=C/Sc1ncn[nH]1)c1ccc(Cl)cc1,0.0389 (active)
4,CSc1cccc(NC(=S)N(Cc2ccccc2)Cc2ccccn2)c1,0.0791 (inactive)
5,NC(=O)c1ccccc1N(Cc1ccccc1)S(=O)(=O)c1ccccc1,0.0757 (inactive)
6,CSc1nc2nc3c(c(=O)n2[nH]1)CCC3,0.0761 (inactive)
7,O=C1C(=O)N(c2ccccc2)c2ccccc21,0.0906 (inactive)
8,CCOC(=O)C1=C(C)N=c2s/c(=C\C(=O)OC)c(=O)n2C1c1ccc(OC)cc1 (configuration not stated),0.0406 (active)
9,C=CCOc1cccc(CNn2cn[nH]c2=S)c1,0.0819 (inactive)
10,O=C(Nc1nnc(SCc2ccccc2Cl)s1)c1cccc([N+](=O)[O-])c1,0.0638 (active)
11,Cc1nnnn1/C(=C\c1ccccc1)C(=O)OCC(=O)N1CC2(C)CC1CC(C)(C)C2 (configuration not stated),0.0442 (active)
12,CCn1c(/C=C/Nc2ccccc2)[n+](CC)c2ccc(C(=O)OCC(F)(F)F)cc21,0.0522 (active)
13,CN(C)c1ccc(C=C2C(=O)OC3(CCCC3)OC2=O)cc1,0.0453 (active)
14,CCOc1ccc(-n2cnnn2)cc1S(=O)(=O)N1CCC(C)CC1C (configuration not stated),0.0657 (active)
15,N#C/C(=C/c1cccc([N+](=O)[O-])c1)c1nnc2n1CCCCC2,0.0362 (active)
16,CCC(c1nnnn1C1CCCC1)N(Cc1cccs1)Cc1cc2cccc(C)c2[nH]c1=O (configuration not stated),0.0635 (active)
17,Cc1nc2ccccc2nc(=O)c1NNc1ccc([N+](=O)[O-])cc1,0.0842 (inactive)
18,O=C(NCCc1ccc2c(c1)OCCO2)c1cc2ccccc2o1,0.0628 (active)
19,Cc1ccc(S(=O)(=O)C2(S(=O)(=O)c3ccc(C)cc3)CCCC2)cc1,0.0776 (inactive)
20,CCOC(=O)Cc1csc(NC(=O)CSc2ccc(Br)cc2)n1,0.0659 (active)
21,CC(NC(=O)CC1SC(N)=NC1=O)c1ccccc1 (configuration not stated),0.087 (inactive)
22,CCOC(=O)c1c(NC(=O)CCl)sc(C(=O)N(CC)CC)c1C,0.0722 (inactive)
23,O=C(Cn1nc(CNc2ccc(Cl)cc2)[n+]2c1CCCCC2)c1ccc(Cl)cc1,0.0549 (active)

row,Structure (SMILES),normalized thallium flux (F/F0 slope)
1,CC1CCCN(S(=O)(=O)c2ccc(N(C(=O)c3cnccn3)C(C(=O)NC3CCCCC3)c3cccs3)cc2)C1 (configuration not stated),0.0633 (active)
2,CC(C(=O)NC1CCCC1)N(c1ccc(Oc2ccccc2)cc1)S(C)(=O)=O (configuration not stated),0.061 (active)
3,Cc1ccc(N2C(=O)C3CC3C2=O)cc1 (configuration not stated),0.0794 (inactive)
4,O=C1COc2ccc(NC(=O)N3CCN(c4ccc(F)cc4)CC3)cc2N1,0.0765 (inactive)
5,c1ccc2c(c1)CSc1sccc1C2=C1CCNCC1,0.0498 (active)
6,Clc1ccc(-n2nnnc2-c2cnc(-c3ccccn3)nc2-c2cccs2)cc1,0.0713 (inactive)
7,C#CCOCCOCCOCCNc1nc(N2CCN(C(=O)[C@H](CCC(=O)O)n3cc(C(N)CO)nn3)CC2)nc(N2CCN(C(=O)[C@H](CCCCN)n3cc(C(N)[C@H](C)CC)nn3)CC2)n1 (some centres not stated),0.0789 (inactive)
8,CN(NC(=O)c1ccccc1F)c1nc(C(F)(F)F)nc2ccccc12,0.0894 (inactive)
9,O=[N+]([O-])c1cc(Cl)cc(/C=N/NC(=S)Nc2cc(S(=O)(=O)N3CCOCC3)ccc2Cl)c1O,0.0856 (inactive)
10,O=C(O)c1ccc2c(c1)C(=O)N(c1ccc(/C=C/C(=O)c3ccccc3)cc1)C2=O,0.0504 (active)
11,CCCS(=O)(=O)N1CCC(C(=O)NCCCN(C)Cc2ccccc2)CC1,0.0759 (inactive)
12,CN1CCN(c2ccc(S(=O)(=O)N3CCCCC3)cc2NC(=O)Cc2ccccc2F)CC1,0.0614 (active)
13,O=[N+]([O-])c1ccc(N=Cc2c(O)ccc3ccccc23)cc1,0.064 (active)
14,COc1cc2c(cc1OC)C(/C=C/c1ccco1)=NCC2,0.0485 (active)
15,N#C/C(=C\C1=C(N2CCOCC2)C(=C\c2ccccc2)/CC1)C(=O)Nc1ccccc1F,0.0509 (active)
16,CCCN(CCC)CC(O)COc1ccccc1C(=O)Nc1ccccc1 (configuration not stated),0.055 (active)
17,CC1=CC2=NC(=O)/C(=C/c3coc4ccccc4c3=O)C(=N)N2O1,0.0388 (active)
18,O=C(/C=C/c1ccc(Cl)c([N+](=O)[O-])c1)c1ccc(O)cc1,0.0498 (active)
19,O=C(CN1CCOCC1)N/N=C/c1ccc(-c2ccc(Br)cc2)o1,0.0674 (active)
20,COc1ccc(-c2[nH]ncc2CN(C)Cc2c(C)n[nH]c2C)c(OC)c1,0.0773 (inactive)
21,O=C(CN1CCCCCC1)NCCN1C(=O)S/C(=C\c2ccccc2Cl)C1=O,0.0525 (active)
22,CNC(=O)/C(C#N)=C/c1c(F)cccc1Cl,0.0423 (active)
23,Fc1ccc2[nH]c3c(N4CCSCC4)ncnc3c2c1,0.0617 (active)

row,Structure (SMILES),normalized thallium flux (F/F0 slope)
1,N=c1c2c(-c3ccccc3)c(-c3ccccc3)n(Cc3ccccc3)c2ncn1CCCO,0.0532 (active)
2,O=C(CN1C(=O)NC(Cc2ccccc2)(Cc2ccccc2)C1=O)NCC1CCCCC1,0.056 (active)
3,CCC(C)(C)n1nnnc1C(c1cccs1)N1CCN(c2nc3ccccc3s2)CC1 (configuration not stated),0.0713 (inactive)
4,CS(=O)(=O)c1ccc(Cl)c(NC(=O)Nc2ccccc2)c1,0.0706 (inactive)
5,Cc1cc(/C=N/NC(N)=O)c(C)n1C1CCCCC1,0.0777 (inactive)
6,O=C(Nc1ccc(N2CCOCC2)cc1)c1ccc(-c2ccccc2[N+](=O)[O-])o1,0.108 (active)
7,COc1ccc([N+](=O)[O-])cc1N(CC(O)CN(CC(C)C)CC(C)C)S(=O)(=O)c1ccc(C)cc1 (configuration not stated),0.0621 (active)
8,Cn1c(SCC(=O)N2CCCc3ccccc32)nc2ccccc2c1=O,0.0629 (active)
9,O=C(/C=C/c1ccc(Cl)c([N+](=O)[O-])c1)c1cccnc1,0.0474 (active)
10,O=C(Nc1ccccc1-c1ccccc1)c1cccs1,0.0658 (active)
11,CC(C)CN(CC(C)C)CC(O)CN(c1ccccc1)S(=O)(=O)c1ccccc1[N+](=O)[O-] (configuration not stated),0.0763 (inactive)
12,Nc1ccccc1SC(C[N+](=O)[O-])c1ccccc1 (configuration not stated),0.0367 (active)
13,O=C(CCl)N(Cc1cccc([N+](=O)[O-])c1)c1cccc(Cl)c1,0.0469 (active)
14,CCN1C(=O)/C(=C2/Sc3ccccc3N2CCCS(=O)(=O)O)SC1=S,0.0827 (inactive)
15,N#Cc1c(N)n(CCOC(=O)c2ccc(Cl)cc2)c2nc3ccccc3nc12,0.0672 (active)
16,O=C(CN1C(=O)NC2(CCCCC2)C1=O)NCCC1=CCCCC1,0.0839 (inactive)
17,CCOc1ccc2nc(Cl)c(C3CC(c4ccccc4)=NN3C(=O)c3cccs3)cc2c1 (configuration not stated),0.084 (inactive)
18,CC1(C)CCSC(/C=C/c2ccccc2)=N1,0.0442 (active)
19,O=C(Cc1ccc(Br)cc1)N1CCN(c2ccccn2)CC1,0.0628 (active)
20,COC(=O)Cn1cc(/C=C/[N+](=O)[O-])c2ccccc21,0.0436 (active)
21,Cc1cc(C(C)(C)C)oc1C(=O)N(CC(=O)NC1CCCC1)Cc1ccc(Cl)cc1,0.0748 (inactive)
22,Cc1cccc2cc(CN(Cc3nnnn3Cc3ccccc3)C3CCCC3)c(=O)[nH]c12,0.055 (active)
23,CCOC(=O)N/N=C1\CC(C)S(=O)(=O)c2ccc(Cl)cc21 (configuration not stated),0.0738 (inactive)
